Measured values from PubChem BioAssay AID1347414 (National Center for Advancing Translational Sciences (NCATS), 2020).
Records with an inconclusive call do not appear. Activity calls are given as the source filed them. The call rests on the fitted dose curve; in most records, active means well fitted inhibition curve with a large enough effect; inconclusive means small, poorly fitted or top-dose-only effect; inactive means no such curve, though single readings can be large or run the other way.

Assay: qHTS to identify inhibitors of the type 1 interferon - major histocompatibility complex class I in skeletal muscle: Secondary screen by immunofluorescence; further: nearly all actives have a fitted effect of over 70% in size
Settings: C25cl48 myoblasts, IFN-b induced HLA-ABC immunofluorescence, 24 h; series mostly up to 49.8 µM
Outline: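 HLA-ABC immunofluorescence, with nuclear and cell-body stains, was quantified by laser scanning cytometry. Read-out followed 24 h of IFN-beta (4.0 ng/ml) stimulation of C25cl48 human myoblasts with compounds titrated 1:3 over 11 points from 50 uM, with ruxolitinib as inhibitor control.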
Potency means the concentration at half of the fitted maximal effect.

| SMILES | Potency |
| --- | --- |
| CC1=C(CO)C(=O)O[C@@H]([C@@H](C)[C@H]2CC[C@H]3[C@@H]4C[C@H]5O[C@]56[C@@H](O)C=CC(=O)[C@]6(C)[C@H]4CC[C@]23C)C1 | 726 nM (active) |
| CCNC(=O)c1noc(-c2cc(C(C)C)c(O)cc2O)c1-c1ccc(CN2CCOCC2)cc1 | inactive |
| Cc1ncc(-c2ccnc(Nc3ccc(S(C)(=O)=O)cc3)n2)n1C(C)C | 914 nM (active) |
| C=CC(=O)N1CC/C(=C\c2ccc(F)c([N+](=O)[O-])c2)C(=O)/C(=C/c2ccc(F)c([N+](=O)[O-])c2)C1 | 182 nM (active) |
| Cn1cc(CNCC2CCN(c3ncc(C(=O)NO)cn3)CC2)c2ccccc21 | 9.1 nM (active) |
| Cn1cc(-c2ccc(-c3cncc(Cl)c3N3CCC4(CCNC4=O)CC3)cc2)cn1 | inactive |
| CC1(C)CC(=O)c2c(C(F)(F)F)nn(-c3ccc(C(N)=O)c(NC4CCC(O)CC4)c3)c2C1 (configuration not stated) | 32.4 nM (active) |
| Cc1cnc(Nc2ccc(N3CCN(C)CC3)cc2)nc1Nc1cccc(S(=O)(=O)NC(C)(C)C)c1 | 3640 nM (active) |
| NC(=O)Nc1sc(-c2ccc(F)cc2)cc1C(N)=O | 1450 nM (active) |
| CC(C)(C)c1cnc(CSc2cnc(NC(=O)C3CCNCC3)s2)o1 | 289 nM (active) |
| COc1cccc2c1C(=O)c1c(O)c3c(c(O)c1C2=O)C[C@@](O)(C(=O)CO)C[C@@H]3O[C@H]1C[C@H](N)[C@H](O)[C@H](C)O1 | 230 nM (active) |
| Cc1cc(Nc2nc(N[C@@H](C)c3ncc(F)cn3)ncc2Cl)n[nH]1 | 647 nM (active) |
| C#Cc1cccc(Nc2ncnc3cc(OC)c(OCCCCCCC(=O)NO)cc23)c1 | 289 nM (active) |
| COc1cccc2c1C(=O)c1c(O)c3c(c(O)c1C2=O)C[C@@](O)(C(=O)CO)C[C@@H]3O[C@H]1C[C@H](N)[C@H](OC2CCCCO2)[C@H](C)O1 (some centres not stated) | 5140 nM (active) |
| CS[C@H]1SC[C@@H]2C(=O)N(C)[C@H](C(C)C)C(=O)OC[C@H](NC(=O)c3cnc4ccccc4n3)C(=O)N[C@H](C)C(=O)N(C)[C@H]1C(=O)N(C)[C@H](C(C)C)C(=O)OC[C@H](NC(=O)c1cnc3ccccc3n1)C(=O)N[C@H](C)C(=O)N2C | 4.1 nM (active) |
| CNC(=O)c1cc(Oc2ccc(NC(=O)Nc3cc(C(C)(C)C)nn3-c3ccc4ncccc4c3)c(F)c2)ccn1 | 1820 nM (active) |
| COc1cc(F)ccc1-c1ncnc(Nc2cccc(CS(C)(=N)=O)c2)n1 (configuration not stated) | 814 nM (active) |
| CCCCC(=O)OCC(=O)[C@H]1[C@H](C)C[C@H]2[C@@H]3C[C@H](F)C4=CC(=O)C=C[C@]4(C)[C@@]3(F)[C@@H](O)C[C@@]21C | inactive |
| CC(C)(C)c1nc2c3cc[nH]c(=O)c3c3cc(F)ccc3c2[nH]1 | 514 nM (active) |

| SMILES | Potency |
| --- | --- |
| CC(=O)c1ccc2c(c1)c1cc(C(C)=O)ccc1n2CCNC(C)C | 647 nM (active) |
| O=C1Nc2nc(-c3c(O)cccc3OCC3CC3)cc([C@@H]3CCCNC3)c2CO1 | 4580 nM (active) |
| Cc1[nH]nc2ccc(-c3cncc(OC[C@@H](N)Cc4ccccc4)c3)cc12 | 726 nM (active) |
| O=[N+]([O-])c1ccc2c(c1)S(=O)(=O)C=C2 | 1820 nM (active) |
| CCCC(=O)O[C@]1(C(=O)CO)CC[C@H]2[C@@H]3CCC4=CC(=O)CC[C@]4(C)[C@H]3[C@@H](O)C[C@@]21C | inactive |
| Cc1cc2c(cc1CC(=O)c1sccc1S(=O)(=O)Nc1onc(C)c1Cl)OCO2 | inactive |
| CC[C@@]1(O)C(=O)OCc2c1cc1n(c2=O)Cc2c-1nc1cc(F)c(C)c3c1c2[C@@H](N)CC3 | 1290 nM (active) |
| CC1(COc2ccc3c(c2)ncn3-c2ccc3cccc(N4CCC(N)CC4)c3n2)COC1 | 5140 nM (active) |
| COC(=O)c1nc(Cl)c(Cl)nc1N | 5760 nM (active) |
| COC(=O)N[C@@H](C)CNc1nccc(-c2cn(C(C)C)nc2-c2cc(Cl)cc(NS(C)(=O)=O)c2F)n1 | inactive |
| CC(C)C[C@H](NC(=O)[C@H](Cc1ccccc1)NC(=O)c1cnccn1)B(O)O | 25.7 nM (active) |
| COc1cc(C(=O)N2CCC(N3CCN(C)CC3)CC2)ccc1Nc1ncc2c(n1)N(C)c1ccccc1C(=O)N2C | 6470 nM (active) |
| CCc1c2c(nc3ccc(O)cc13)-c1cc3c(c(=O)n1C2)COC(=O)[C@]3(O)CC | 2570 nM (active) |
| Cc1ccc(-c2ncn(-c3ccc(Nc4nccc(-c5cccc(N6CCOCC6)c5)n4)cc3)n2)cn1 | 1820 nM (active) |
| O=C(NC1CCNCC1)c1[nH]ncc1NC(=O)c1c(Cl)cccc1Cl | 258 nM (active) |
| CO[C@H]1C(=O)[C@]2(C)[C@@H](OC)C[C@H]3OC[C@@]3(OC(C)=O)[C@H]2[C@H](OC(=O)c2ccccc2)[C@]2(O)C[C@H](OC(=O)[C@H](O)[C@@H](NC(=O)OC(C)(C)C)c3ccccc3)C(C)=C1C2(C)C | inactive |
| CC(C)C[C@H](NC(=O)CNC(=O)c1cc(Cl)ccc1Cl)B1OC(=O)CC(CC(=O)O)(C(=O)O)O1 (some centres not stated) | 814 nM (active) |
| CC(C)[C@H](C(=O)Nc1ccc(C(=O)NO)cc1)c1ccccc1 | 458 nM (active) |
